PLK1 PBD block: PLK1 (human) polo-box domain binding inhibition; P53350; Plk1 PBD binding of FITC phosphopeptide, fluorescence polarization; Potency, µM, most hits filed as inhibitors; 360,000 tested, 2.8% active; note: series mostly up to about 57 µM; nearly all actives have a fitted effect of over 65% in size
KAT2A inh: GCN5L2 (KAT2A) acetyltransferase inhibition; 390,000 tested, 0.21% active; Q92830; Potency, µM (top dose mostly 58.9 µM), hits mostly inhibitors; GCN5L2 HAT assay, ThioGlo1 CoA-SH fluorescence
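qHTS, 1536-well. 20nM enzyme, pH 7.5 HEPES/EDTA/Tween-20 buffer; 15 min compound preinc., RT. Start: 75uM H3(1-25), 70uM AcCoA, 50uM ThioGlo1. Read Ex340/Em540 at t=0 (autofluorescence flag) and t=20 min.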
Mito fusion yeast: blocks mitochondrial division or promotes mitochondrial fusion; S. cerevisiae fusion-defective mutant growth rescue, CellTiterGlo 48 h; Potency, µM (series often up to 46.1 µM), usual class: activators; 320,000 tested, 0.23% active; AID 485298; note: nearly all actives have a fitted effect of over 45% in size
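Yeast fusion mutant, YPEG (non-fermentable carbon), compound, 48 h at 37C non-permissive; CellTiterGlo added, 10 min RT, luminescence read. Rescued growth = division inhibition.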
PKM2 act: activators of human pyruvate kinase M2 | 260,000 tested, 0.34% active | Potency, µM (top dose mostly 57.5 µM), usual class: activators | P14618 | purified PKM2, Kinase-Glo ATP luminescence, activation; response scale: 0% is enzyme alone, no compound | AID 1631; note: nearly all actives have a fitted effect of over 55% in size
Target sequence (P14618 whole entry, looked up): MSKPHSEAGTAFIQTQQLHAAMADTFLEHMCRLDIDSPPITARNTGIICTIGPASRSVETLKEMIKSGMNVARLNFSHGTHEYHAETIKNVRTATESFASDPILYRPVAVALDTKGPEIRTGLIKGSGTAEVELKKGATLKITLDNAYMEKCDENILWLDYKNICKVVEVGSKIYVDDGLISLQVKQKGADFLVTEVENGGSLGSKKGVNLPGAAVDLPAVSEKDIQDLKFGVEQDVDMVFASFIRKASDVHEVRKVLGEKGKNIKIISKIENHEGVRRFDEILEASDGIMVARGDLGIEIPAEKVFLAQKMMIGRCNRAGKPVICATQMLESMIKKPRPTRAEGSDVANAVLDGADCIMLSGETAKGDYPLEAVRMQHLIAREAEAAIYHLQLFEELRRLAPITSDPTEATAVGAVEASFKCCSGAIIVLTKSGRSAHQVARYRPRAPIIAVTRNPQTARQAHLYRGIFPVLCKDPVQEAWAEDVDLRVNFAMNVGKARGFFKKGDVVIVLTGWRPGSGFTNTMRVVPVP
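ATP formation by purified human PK-M2, quantified via coupled luciferase luminescence after 1 h at room temperature with 0.1 mM ADP and 0.5 mM PEP final.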
GLS inh: inhibitors of human glutaminase (GLS) | O94925 | GLS enzymatic activity, qHTS titration | 410,000 tested, 0.21% active | Potency, µM (series often up to 45.5 µM), actives largely listed as inhibitors
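Human kidney-isoform GLS in 45 mM KH2PO4 pH 8.2, 0.02% Tween-20, with compound, started with 1mM L-Glutamine (added stock). Glutamate oxidase/HRP/Amplex red coupled fluorescence read at start and after 30 min at RT.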
VDR inh: blocks the human vitamin D receptor; VDR-SRC2-3 peptide fluorescence polarization, 2 h; Potency, µM, actives largely listed as inhibitors; 400,000 tested, 0.93% active; AID 504847; P11473
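VDR–SRC2-3 interaction, FP format. Cmpds 23 nl via pintool, brief spin, 2 h ambient incubation.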
Hits are given with their value; . = inactive; ? = inconclusive; / = no result given; [ ] = dose if it differs, or a comment. Hits are enriched below; roughly 3.4% of the tested compounds scored in any of these assays. Calls come from the whole dose curve; as a rule, active = well fitted curve in the direction sought with a large enough effect; inconclusive = small, poorly fitted or top-dose-only effect, or another doubt; inactive = no such curve, though single readings can be large; an effect the other way counts as inactive or inconclusive.

SMILES | PLK1 PBD block | KAT2A inh | Mito fusion yeast | PKM2 act | GLS inh | VDR inh
CC(/C=C/c1ccco1)=N/NC(=O)c1ccc(C)nc1 | . | . | . | . | . | .
N=c1c(S(=O)(=O)c2ccccc2)cc2c(=O)n3ccccc3nc2n1C1CCCCC1 | 21µM | / | / | / | . | .
COc1ccc(C)cc1NC(=O)C(NC(=O)c1cc(OC)c(OC)c(OC)c1)C(C)C (stereo not drawn) | 30µM | . | . | . | . | ?
CCN(CC)CCCNC(=O)c1ccc2c(c1)N(Cc1c(F)cccc1Cl)C(=O)c1ccccc1S2 | / | . | / | / | . | .
Cc1ccccc1SCC(=O)Nc1ccc(N2CCOCC2)cc1 | 19µM | . | . | . | . | .
CCCCC(=O)NC(c1ccc(Cl)cc1)c1ccc2cccnc2c1O (stereo not drawn) | 27µM | / | / | / | . | ?
C/C=C\C(=O)Nc1cccc(C2=NOC3(C2)C[C@@H](C(N)=O)N(C(=O)c2ccc(Cl)cc2)C3)c1 (stereo partly drawn) | . | . | . | . | . | .
S=c1[nH]nc(C2CCCCC2)n1/N=C/c1ccc(Cl)cc1 | 30µM | . | . | / | ? | .
CC(C)C(=O)N1CCC1(C)C(=O)Nc1ccc2[nH]ccc2c1 (stereo not drawn) | . | / | / | / | . | /
O=C(O)c1ccc2nc(C(F)(F)F)[nH]c2c1 | . | . | . | . | / | .
CCC1(C)Cc2c(C#N)c(N)n(N)c(=S)c2CO1 (stereo not drawn) | 27µM | . | . | . | . | .
CN(C)c1nc2c(Br)c(Br)c(Br)c(Br)c2[nH]1 | / | . | 4.1µM | / | / | .
COc1cc2c(c(OC)c1)C(c1cccc(OC)c1OC)CC(=O)N2 (stereo not drawn) | . | . | . | . | . | .
O=C(O)/C=C/C(=O)NCCCc1ccccc1 | 26.7µM | . | . | . | ? | .
O=C(COc1ccc2ccccc2c1)Nc1cccc(C(=O)Nc2ccccc2C(=O)O)c1 | 24µM | . | . | . | . | .
Cc1cc(NS(=O)(=O)c2ccc(NC(=O)COc3cc(C)c(Cl)c(C)c3)cc2)no1 | ? | . | . | / | . | .
COc1cccc(-c2nc(CS(=O)(=O)CC(=O)NC3CCCCC3C)c(C)o2)c1 (stereo not drawn) | . | . | . | . | . | .
Cc1ccccc1NC(=S)NC(=O)/C=C/c1ccco1 | 21µM | . | . | .[11.5 µM] | . | ?
Cc1nc2c(Br)c3nc(C(F)(F)F)[nH]c3c(Br)c2[nH]1 | . | . | . | . | . | .
COc1cc(C(CCN2CCCC2)c2c(OC)cc(OC)c3c2OC(=O)CC3c2ccc(N(C)C)cc2)cc(OC)c1OC (stereo not drawn) | / | / | / | / | / | .
Cc1ccccc1OC1=NS(=O)(=O)c2ccccc21 | 29.9µM | . | . | . | . | .
COC(=O)/C=C/c1ccc2c(c1)OCO2 | . | . | . | . | . | .
CCOC(=O)c1sc(NC(=O)OC)c(C(=O)OC)c1C | . | . | . | ? | . | .
CC(C)=CCC1=C(O)c2ccccc2C(=O)C1=O | / | . | / | / | / | 25.1µM
N#CCCN(C(=O)CSc1ccc2c(c1)OCCO2)c1ccccc1 | 19µM | . | . | . | . | .
SMILES | PLK1 PBD block | KAT2A inh | Mito fusion yeast | PKM2 act | GLS inh | VDR inh
CC(C)(C)c1nn(-c2ccccc2)c2[nH]c(=O)c(CNCc3ccco3)cc12 | . | . | . | . | . | .
Cc1nc(N)nc(N/N=C/c2c(F)cccc2Cl)n1 | . | . | . | / | . | .
C=CC(=O)NC(C)(C)Cc1ccccc1 | . | 17.8µM | . | . | . | .
O=C1NC(=S)/C(=C\c2ccc(-c3ccccc3Cl)o2)S1 | 13µM | . | . | . | . | .
Cn1ncc(Cl)c1C(=O)NC(=S)Nc1sc2c(c1C#N)CCCCC2 | 8.44µM | . | . | . | . | .
CNC(=O)CCCc1nc(-c2ccccc2Cl)no1 | 24µM | .[0.501 µM] | . | . | . | .
O=C1N2CCCCC1(Sc1ccccc1)CCC2 (stereo not drawn) | . | / | / | / | . | /
Cc1ccc2c(c1)C(=O)C(=O)N2CCCOc1ccccc1C | ? | . | . | . | . | 40µM
CCCCC/C=C\C[C@@H]1O[C@H]1C(O)/C=C\C/C=C\CCCC(=O)O (stereo partly drawn) | / | / | / | / | / | .
O=C(CSc1n[nH]c(=O)[nH]c1=O)c1cccc([N+](=O)[O-])c1 | . | . | . | . | . | .
CCn1nc(NS(=O)(=O)c2ccc(NC(C)=O)cc2)c2cc3ccccc3nc21 | 24µM | . | . | / | . | ?
Cn1c2c(c(=O)n(C)c1=O)C(c1ccccc1F)C(C#N)=C(N)O2 (stereo not drawn) | ? | . | . | . | . | .
C[C@@H](c1ccccc1)N1C[C@H](COCc2ccccc2)Oc2cc(N3CC[C@@H](O)C3)ccc2S1(=O)=O | . | / | / | / | . | /
Cc1nn(Cc2ccccc2)c2c1C(c1cccnc1)C(C#N)=C(N)O2 (stereo not drawn) | ? | . | . | . | . | .
Cc1cc(NS(=O)(=O)c2ccc(NC(=O)COc3ccc(Br)cc3)cc2)nc(C)n1 | 2.7µM | . | . | / | ? | ?
Cc1[nH][nH]c(=O)c1C(c1ccc(F)cc1)c1c(C)[nH][nH]c1=O | ? | . | . | . | . | .
COc1cccc(/C=N/n2c(C3CCCCC3)n[nH]c2=S)c1 | 21µM | . | . | / | . | .
O=C1NC(=S)SC1=Cc1ccccc1C(=O)O | . | / | / | / | . | /
COC(=O)Cn1c(=O)oc2ccc(C)cc21 | 27µM | . | . | . | . | .
Nc1c(-c2nc(-c3ccccc3Cl)no2)nnn1-c1ccccc1F | / | . | / | / | . | .
O=C(O)c1cccc(S(=O)(=O)Nc2cc(Cl)ccc2Cl)c1 | . | . | . | . | . | .
NS(=O)(=O)c1cccc(NC(=O)CSc2nc3nc(-c4cccs4)cc(C(F)(F)F)c3c(=O)[nH]2)c1 | 34µM | . | . | . | ? | .
COc1ccccc1-n1c(CNC(=O)c2ccco2)nnc1SCC(=O)Nc1ccc(F)cc1 | . | . | . | . | . | .
COc1ccc(Nc2nc3ccccc3c(=O)[nH]2)cc1 | 24µM | . | . | . | . | ?

Screening results (PubChem)
